Test results from PubChem BioAssay AID1273 (Columbia University Molecular Screening Center, 2008).
In all, about 130,000 compounds went through this assay and about 1,200 (0.92%) were called active.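 The calls were made as follows: active = inhibition above the mean plus 3 SD, with well images judged a real hit on visual review (cut at about 60% in these data, passing the limit was not always enough); inconclusive = inhibition over the cutoff but images rejected on review; inactive = inhibition not above the cutoff.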 For the sample, actives were picked, then their nearest neighbours and some compounds at random.

Test: insulin gene promoter suppression in islet cells – imaging, TRM-6 cells (human fetal islet line), eGFP reporter, cell count, primary screen (AID 1273;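 as to normalized cell count: cells exposed to compound for 48 h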)
Settings: at 2 µM; inhibition: stronger effect = higher value; normalized cell count: measured here: cell count, toxicity

SMILES	inhibition	normalized cell count
Cc1ccc(-c2nn(CCC#N)cc2C(=O)O)cc1C	-30% (inactive)	85.1%
CCN(CC)C(=O)c1ccc(NC(=O)c2cc(-n3cnnc3)ccc2Cl)cc1	86.7% (active)	44.7%
CCOP(=O)(OCC)C(NC(=O)c1ccc(C)cc1)C(Cl)(Cl)Cl (stereo not given)	-37.5% (inactive)	107%
CC(=O)c1ccc(OC(NC(=O)Cc2ccccc2)C(Cl)(Cl)Cl)cc1 (stereo not given)	-6.45% (inactive)	137%
COP(=O)(OC)C(NC(=O)c1ccc(C)cc1)C(Cl)(Cl)Cl (stereo not given)	78.6% (active)	102%
C=CCN(CC=C)C(=O)Nc1ccc(OCC)cc1	36.8% (inactive)	88.5%
Cc1ccsc1C(=O)C1CCCN(Cc2ccc(O)cc2)C1 (stereo not given)	11.1% (inactive)	139%
CC(c1ccccc1)(c1ccccc1)c1ccncc1	27.3% (inactive)	109%
O=C(OCCN1CCOCC1)C1(c2ccccc2)CCCC1	-36.4% (inactive)	95.2%
CN(C)P(=S)(Nc1ccccc1)C(Cl)(Cl)Cl (stereo not given)	26.7% (inactive)	29.6%
